# Screening results deposited in PubChem BioAssay by National Center for Advancing Translational Sciences (NCATS).
# AmpC detergent: AmpC beta-lactamase inhibition with detergent present | P00811 | AmpC hydrolysis of nitrocefin, absorbance 480 nm, 0.01% Triton | Potency, µM (doses to about 114 µM), most hits filed as inhibitors | 370,000 tested, 0.041% active; further: nearly all actives have a fitted effect of over 25% in size
# Target sequence (P00811 whole entry, looked up): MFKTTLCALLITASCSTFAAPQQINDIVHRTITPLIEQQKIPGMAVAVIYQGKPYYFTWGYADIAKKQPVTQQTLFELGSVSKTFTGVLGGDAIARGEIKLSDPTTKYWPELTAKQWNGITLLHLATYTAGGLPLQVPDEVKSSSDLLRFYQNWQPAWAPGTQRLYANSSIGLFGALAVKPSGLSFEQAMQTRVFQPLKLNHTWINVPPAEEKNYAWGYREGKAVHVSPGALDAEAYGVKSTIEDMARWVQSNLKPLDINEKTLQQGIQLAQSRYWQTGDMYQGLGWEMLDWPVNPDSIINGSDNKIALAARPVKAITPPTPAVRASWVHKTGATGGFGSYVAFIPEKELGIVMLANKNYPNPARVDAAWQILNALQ
#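 20 mM phosphate pH 7.0 + 0.01% (detergent screen) or 0.0001% Triton X-100; 5.3 nM AmpC reagent; cpd preinc 15 min RT; nitrocefin (800 uM stock) to start; A480 q20 s × 4 min; Activity was normalised to no-enzyme and no-compound control wells.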
# Vaccinia Venus: inhibitors of vaccinia virus (Venus reporter). 330,000 tested, 0.46% active. Vaccinia virus Venus reporter expression, fluorescence. Potency, µM (titrated, usually from 36.5 µM), hits mostly inhibitors; calls by dose curve; tested in A549 cells; further: nearly all actives have a fitted effect of over 30% in size
# AmpC inh no detg: AmpC beta-lactamase inhibition without detergent; AmpC nitrocefin hydrolysis, absorbance 480 nm, 0.0001% Triton; Potency, µM (doses to about 57.1 µM), actives largely listed as inhibitors; 330,000 tested, 0.52% active; AID 485341; further: nearly all actives have a fitted effect of over 20% in size
#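 20 mM phosphate pH 7.0 + 0.01% (detergent screen) or 0.0001% Triton X-100; 5.3 nM AmpC reagent; cpd preinc 15 min RT; nitrocefin (800 uM stock) to start; A480 q20 s × 4 min; Activity was normalised to no-enzyme and no-compound control wells.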
# Vaccinia mCherry: vaccinia inhibition (mCherry reporter) | Vaccinia virus mCherry reporter infection, fluorescence | Potency, µM (series often up to 36.5 µM), actives largely listed as inhibitors | 310,000 tested, 0.63% active | AID 720579; calls by dose curve; tested in A549 cells; further: nearly all actives have a fitted effect of over 35% in size
# Numbers stand for hits; – = inactive; ? = inconclusive; · = no result given; ! = not active in a repeat; [ ] = remark or other dose. Compounds with a hit are over-represented: about 1.1% of the library has one in this group of screens. Unless noted, the call rests on the fitted dose curve; in most records, active means well fitted curve in the direction sought with a large enough effect; inconclusive means small, poorly fitted or top-dose-only effect, or another doubt; inactive means no such curve, though single readings can be large; an effect the other way counts as inactive or inconclusive.
SMILES,AmpC detergent,Vaccinia Venus,AmpC inh no detg,Vaccinia mCherry
Cc1ccccc1C(=O)OC1OC(=O)C(Cl)=C1Nc1ccc(C(=O)O)cc1 (stereo unspecified),1.3µM,–,1.1µM,–
OCC1CCCN(c2nc3cc4c(cc3cc2CNCc2cccc(C(F)(F)F)c2)OCO4)C1 (stereo unspecified),·,–,·,–
COc1ccc(Sc2cnn(-c3ccccc3)c(=O)c2Cl)cc1,–,?,–,13µM
CC(C)CC1=C/C(=C/c2ccc(-c3ccccc3)o2)C(=O)O1,?,–,31.6µM,–
COc1ccc(C(=O)NC(NC(=S)Nc2ccc(S(N)(=O)=O)cc2)C(Cl)(Cl)Cl)cc1 (stereo unspecified),–,–,8.9µM,–
CCC1C(=O)NCCN1Cc1ccc2c(c1)CN(Cc1cccc(OC)c1)CCO2 (stereo unspecified),·,–,·,–
O=C(CCCN1C(=O)/C(=C/c2ccccc2Cl)SC1=S)NNC(=O)c1ccncc1,–,–[7.34 µM],–,–[7.34 µM]
COc1cc(OC)c(NC2=CC(=O)C(=O)c3ccccc32)cc1Cl,–,3.16µM,–,0.891µM
O=C1C(Nc2ccc(O)cc2)=C/C(=N/S(=O)(=O)c2cccs2)c2ccccc21,?,2µM,–[11.4 µM],?
Cc1cnc(SCC2CCCO2)nc1C1CCCN(C(=O)C2=NNC(=O)CC2)C1 (stereo unspecified),·,–,·,–
C=C1C(=O)O[C@@H]2C[C@@H](C)[C@@H]3C=CC(=O)[C@@]3(C)[C@@H](O)[C@H]12,–,10µM!,–,?
Cc1cc(NS(=O)(=O)c2ccc(NC(=O)c3c(F)c(F)c(F)c(F)c3F)cc2)nc(C)n1,–,?,–,28µM
NC(CCc1ccccc1)c1csc(NC(=O)NCCc2ccccc2)n1 (stereo unspecified),·,–,·,–
CCN(C(=O)CSc1nc(-c2ccccc2)no1)c1cccc(C)c1,–,?,·,2.8µM
COc1ccc2c(c1)CCc1cnc(-n3ncc(C(=O)NCCCc4ccncc4)c3C)nc1-2,·,–,·,?
CCCOc1ccc(C(=O)NNC(=S)NC(=O)c2ccco2)cc1,–,?,–,11.2µM
O=C(COc1ccccc1C(=O)Nc1ccccc1)Nc1ccccc1Cl,·,–,·,–
CN(C)CCCNC(=O)C[C@H]1C[C@H](C(=O)N2CCCCC2)[C@@]2(CCc3ccccc3)c3[nH]c4ccc(Cl)cc4c3CCN2C1=O,·,14µM,–,13µM
CCOc1ccc2nc(N3CCCC(C(=O)NCCCN4CCOCC4)C3)sc2c1 (stereo unspecified),?,–,3.16µM,–
C(=N\Nc1nc2ccccc2[nH]1)/c1ccc2ncccc2c1,–,0.89µM,–,1.6µM
COc1cc(=O)n2c(c1C(=O)N(C)Cc1nonc1C)CCN(CC1CC=CCC1)CC2 (stereo unspecified),·,–,·,–
Cc1ccccc1NS(=O)(=O)c1cc(C(=O)NCCC2=CCCCC2)ccc1C,?,–,10µM,?
Nc1nc(N)c2cc(Sc3ccc4ccccc4c3)ccc2n1,–,·,–,·
Cc1nnc(N2CCC(C(=O)NCCc3ccccc3)CC2)c2nn(-c3ccccc3)c(C)c12,–,–,·,–
CCCCCCCCCCCCCCCC[n+]1ccccc1,·,14µM!,·,13µM!
SMILES,AmpC detergent,Vaccinia Venus,AmpC inh no detg,Vaccinia mCherry
CC(O)(COc1ccccc1)c1ccc2c(c1)CN(Cc1cccc3cccnc13)CCO2 (stereo unspecified),·,–,·,–
O=C(CC(C(=O)O)n1ccnc1)c1ccc(Cl)cc1 (stereo unspecified),·,–,·,–
CN(C)S(=O)(=O)c1ccc(NC(=S)NC(=O)c2cccs2)cc1,–,–,–,–
Cc1nc(C)n(CC(=O)NCC2Cc3cc(-c4cccc(OC(F)(F)F)c4)ccc3O2)n1 (stereo unspecified),·,–,·,–
O=C(CNC(=O)c1ccccc1)N/N=C/c1ccc([N+](=O)[O-])s1,–,10µM,–,10µM
Clc1ccc(-n2cccc2CN2CCOc3ccc(CN4CCOCC4)cc3C2)nc1,·,–,·,–
COc1ccc(N/N=C(/C(N)=O)C2=NC(C)(C)Cc3ccccc32)cc1,–,?,–,14µM
